CHX counter – Cycloheximide Counterscreen for Small Molecule Inhibitors of Shiga Toxin; actives 12% (n = 300,000); max response, %; cell reporter, cycloheximide protein synthesis inhibition counterscreen; in the data active = max response mostly above about 13%, no sharp cut-off; inactive = mostly below about 14%; note: read at 38.3 µM for the half of the compounds with a filed dose
Shiga toxin inh – A qHTS for Small Molecule Inhibitors of Shiga Toxin. Vero cells, Shiga toxin protein synthesis inhibition reporter. inhibition, % at 38.7 µM. actives 9.2% (n = 290,000). AID 2315, 2010; in the data active = inhibition mostly above about 28%, no sharp cut-off; inactive = mostly below about 43%
RE007 growth inh – qHTS Assay for Inhibitors of the HIV-1 protein Vpr. S. pombe RE007 Vpr strain, BacTiter-Glo ATP luminescence, 24 h. Potency, µM (top dose mostly 92.2 µM), hits mostly inhibitors. actives 0.21% (n = 360,000). AID 651644, 2012; active = well fitted falling curve with a large enough effect; inconclusive = small, poorly fitted or top-dose-only effect; inactive = no such curve, though single readings can be large or run the other way; note: nearly all actives have a fitted effect of over 50% in size
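Fission yeast RE007 carrying one integrated HIV-1 vpr copy, seeded at OD 0.01 in PMG+AL medium with 23 nL pinned compound. Grown 24 h at 30 degrees; viability read by BacTiter-Glo luminescence after 5 min.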
LmPK inh – qHTS Assay for Inhibitors of Leishmania Mexicana Pyruvate Kinase (LmPK). actives 0.37% (n = 290,000). AID 1721, 2009. purified LmPK, Kinase-Glo ATP luminescence, 1 h. Q27686. Potency, µM (doses to about 57.5 µM), hits mostly inhibitors
Target sequence (Q27686 whole entry, looked up): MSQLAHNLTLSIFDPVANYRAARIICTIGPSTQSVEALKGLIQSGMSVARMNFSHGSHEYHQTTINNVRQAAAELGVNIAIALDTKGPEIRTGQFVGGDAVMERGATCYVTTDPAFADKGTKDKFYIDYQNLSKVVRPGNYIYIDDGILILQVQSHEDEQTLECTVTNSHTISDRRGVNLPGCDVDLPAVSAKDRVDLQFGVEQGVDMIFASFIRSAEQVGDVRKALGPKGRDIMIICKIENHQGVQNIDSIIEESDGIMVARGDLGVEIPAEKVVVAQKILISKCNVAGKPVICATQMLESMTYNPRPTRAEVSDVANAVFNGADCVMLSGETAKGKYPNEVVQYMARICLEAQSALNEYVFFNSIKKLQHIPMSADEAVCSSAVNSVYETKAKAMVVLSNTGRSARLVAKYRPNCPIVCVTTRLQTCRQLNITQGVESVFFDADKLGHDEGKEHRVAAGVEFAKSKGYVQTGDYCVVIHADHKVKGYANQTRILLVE
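In 50 mM imidazole pH 7.2 with 7 mM MgCl2, LmPK (0.1 nM) turned over PEP (0.5 mM) and ADP (0.1 mM) for 1 h at room temperature. Luciferase read-out of ATP.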
Giardia FBPA inh – qHTS Assay for Inhibitors of Fructose-1,6-bisphosphate Aldolase from Giardia Lamblia. actives 0.71% (n = 290,000). AID 2451, 2010. A8B2U2. Potency, µM (series often up to 59.6 µM), hits mostly inhibitors. purified Giardia FBPA; note: nearly all actives have a fitted effect of over 55% in size
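Giardia FBPA (40 nM reagent) was preincubated 10 min at RT with compound (up to 57.5 uM final), then substrate plus GAPDH/TPI/NAD/arsenate coupling system with diaphorase/resazurin was added; resorufin fluorescence (525/598 nm) was read after 20 min.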
TbPYK inhibitor – qHTS of Trypanosoma Brucei Inhibitors | TbPYK enzyme, Kinase-Glo Plus ATP luminescence, 45 min | Potency, µM (series often up to 76.8 µM), usual class: inhibitors | actives 0.12% (n = 410,000); note: nearly all actives have a fitted effect of over 50% in size
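In this concentration-response screen, enzyme-free wells defined baseline while DMSO plates tracked drift. Each reaction combined TbPYK, substrate, compound and 130 uM ADP for 45 min at room temperature. Kinase-Glo Plus luminescence gave the signal.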
Large screens that a line does not name were inactive. The full list was thinned out, with hits kept by preference. Unless noted, calls come from the whole dose curve; as a rule, active = well fitted curve in the direction sought with a large enough effect; inconclusive = small, poorly fitted or top-dose-only effect, or another doubt; inactive = no such curve, though single readings can be large; an effect the other way counts as inactive or inconclusive.

Clc1cnc(N/N=C/c2ccco2)c(Cl)c1	CHX counter 57, Shiga toxin inh 94
CC(=O)c1c(C)[nH]c(C(=O)COC(=O)CCSc2ccccc2)c1C	none
c1ccc(NCc2ccccn2)cc1	CHX counter 18, Shiga toxin inh 95
Cc1cc(N/N=C/c2ccc(Cl)cc2)nc(NCc2ccccc2)n1	none
COc1ccc(Cl)c2sc(N3CCN(C(C)=O)CC3)nc12	none
CC(C)CCOc1ccc(C2CC(=O)N(C)C2=O)cc1 (stereo not drawn)	CHX counter 21
CCc1c(-c2cccc(OC)c2)ncn1Cc1cccc(-c2ccccc2)c1	none (no result: CHX counter, Shiga toxin inh, LmPK inh, Giardia FBPA inh, TbPYK inhibitor)
O=Cc1ccc(OCCCOc2cccc3cccnc23)cc1	none
Cc1ccccc1OC(=O)n1c(=S)oc2cc(Cl)ccc21	CHX counter 16, RE007 growth inh inconclusive, TbPYK inhibitor inconclusive
CCOC(=O)c1ccc(NC(=O)c2ccc(NC(=O)c3ccccc3)cc2)cc1	none
O=C(Nc1ccccc1)Nc1cccc2ccccc12	CHX counter 19
NC1=NC(=O)C(c2ccccc2)(c2ccccc2)S1	none (no result: CHX counter, Shiga toxin inh, LmPK inh, Giardia FBPA inh)
COc1ccc(OCC(=O)OCC(=O)NC2CCCCC2C)cc1 (stereo not drawn)	none (no result: CHX counter, Shiga toxin inh, LmPK inh, Giardia FBPA inh)
CCN1C=C(C(=O)c2ccccc2)C(=O)CC1	none (no result: CHX counter, Shiga toxin inh, LmPK inh, Giardia FBPA inh)
O=C(COC(=O)c1n[nH]c(=O)c2ccccc12)Nc1ccccc1F	none (no result: CHX counter, Shiga toxin inh, LmPK inh, Giardia FBPA inh)
CCC(=O)N1N=C(c2ccc(Cl)cc2)CC1c1ccco1 (stereo not drawn)	none
O=C(Nc1ccccc1)c1cccc(-c2nnc(-c3ccccc3)o2)c1	CHX counter 17.2
CCOc1ccccc1NC(=O)CSC1=Nc2ccccc2C2=NC(CC(=O)NC3CCCCC3)C(=O)N12 (stereo not drawn)	none (no result: CHX counter, Shiga toxin inh, RE007 growth inh, LmPK inh, Giardia FBPA inh)
Oc1ccc(N=Nc2ccccc2)cc1	CHX counter 36, Shiga toxin inh 73 (no result: RE007 growth inh)
CSCCC(NC(=O)c1ccco1)C(=O)NCC(C)(C)N1CCOCC1 (stereo not drawn)	none (no result: CHX counter, Shiga toxin inh, LmPK inh, Giardia FBPA inh)
Cn1c(=O)c2cn(-c3ccc4c(c3)OCCO4)cc2n(C)c1=O	CHX counter 67, Giardia FBPA inh inconclusive
CCc1ccc2nc(N(CCN(C)C)C(=O)c3ccc4ncsc4c3)sc2c1	CHX counter 68, Shiga toxin inh 117 (no result: Giardia FBPA inh)
Cc1ccc(C(=O)Nc2cccc3ccccc23)o1	none (no result: CHX counter, Shiga toxin inh, LmPK inh, Giardia FBPA inh)
COc1ccc(C2=Nn3c(nnc3-c3cc(OC)ccc3OC)SC2)c(OC)c1	none (no result: RE007 growth inh, LmPK inh, TbPYK inhibitor)
CCOC(=O)C1(CCc2ccccc2)CCN(C(=O)CCn2cncn2)CC1	CHX counter 32, Shiga toxin inh 63
COc1ccc(CN(C)C(=O)Cc2c[nH]c3ccccc23)cc1	none
O=C(c1ccccc1)c1nccc2ccccc12	none
CC(=O)N(c1ccccc1)c1nc2ccccc2s1	none (no result: CHX counter, Shiga toxin inh, LmPK inh, Giardia FBPA inh)
CCOc1ccc(NC(=O)c2oc(=O)c3ccccc3c2-c2ccc(C)cc2)cc1	none (no result: CHX counter, Shiga toxin inh, RE007 growth inh, LmPK inh, Giardia FBPA inh)
Cn1c(-c2ccccc2)cnc1NCc1ccccc1	CHX counter 11, Giardia FBPA inh inconclusive (no result: Shiga toxin inh)
Cc1cccc(NC(=O)CNC(=O)CN2C(=O)NC3(CCc4ccccc43)C2=O)c1C (stereo not drawn)	none (no result: CHX counter, Shiga toxin inh, LmPK inh, Giardia FBPA inh)
O=C(CN1CCCc2ccccc21)N/N=C/c1ccc(O)cc1O	CHX counter 26, Shiga toxin inh 71
COc1ccc(C(CC(=O)c2ccc(O)cc2)S(=O)(=O)c2ccc(C)cc2)cc1 (stereo not drawn)	CHX counter 42, Shiga toxin inh 66
O=C(NCCC1CC1(Cl)Cl)c1ccc([N+](=O)[O-])cc1 (stereo not drawn)	CHX counter 25
Clc1cccc2sc(N3CCCC3)nc12	CHX counter 20, Shiga toxin inh active
O=C(NC(=S)NNC(=O)c1ccccc1O)c1cccnc1	Shiga toxin inh 51
CC1CCc2c(C(=O)NCc3ccccn3)csc2C1 (stereo not drawn)	CHX counter 65.5, Shiga toxin inh 160.9, TbPYK inhibitor inconclusive
COC(=O)C1C(=O)C=C(Nc2ccc(F)cc2F)CC1c1ccc(OC)cc1 (stereo not drawn)	none

Screening data as filed in PubChem.
